# Experimental data as given in PMC4336329 (PLoS ONE, 2015).
# The whole screen tested about 310,000 compounds, of which about 2,200 (0.71%) showed an effect of 50% or more. The effect is printed as a negative number. The list comes from a sample in which strong results are over-represented; it also holds similar structures and randomly drawn compounds.
# Biological target: human ether-à-go-go-related gene (hERG) potassium channel (human, UniProt Q12809)
# Experiment: primary screen, population patch clamp on CHO cells stably expressing hERG; higher = less effect of the substance
# human ether-à-go-go-related gene (hERG) potassium channel, sequence (Q12809 whole entry, looked up): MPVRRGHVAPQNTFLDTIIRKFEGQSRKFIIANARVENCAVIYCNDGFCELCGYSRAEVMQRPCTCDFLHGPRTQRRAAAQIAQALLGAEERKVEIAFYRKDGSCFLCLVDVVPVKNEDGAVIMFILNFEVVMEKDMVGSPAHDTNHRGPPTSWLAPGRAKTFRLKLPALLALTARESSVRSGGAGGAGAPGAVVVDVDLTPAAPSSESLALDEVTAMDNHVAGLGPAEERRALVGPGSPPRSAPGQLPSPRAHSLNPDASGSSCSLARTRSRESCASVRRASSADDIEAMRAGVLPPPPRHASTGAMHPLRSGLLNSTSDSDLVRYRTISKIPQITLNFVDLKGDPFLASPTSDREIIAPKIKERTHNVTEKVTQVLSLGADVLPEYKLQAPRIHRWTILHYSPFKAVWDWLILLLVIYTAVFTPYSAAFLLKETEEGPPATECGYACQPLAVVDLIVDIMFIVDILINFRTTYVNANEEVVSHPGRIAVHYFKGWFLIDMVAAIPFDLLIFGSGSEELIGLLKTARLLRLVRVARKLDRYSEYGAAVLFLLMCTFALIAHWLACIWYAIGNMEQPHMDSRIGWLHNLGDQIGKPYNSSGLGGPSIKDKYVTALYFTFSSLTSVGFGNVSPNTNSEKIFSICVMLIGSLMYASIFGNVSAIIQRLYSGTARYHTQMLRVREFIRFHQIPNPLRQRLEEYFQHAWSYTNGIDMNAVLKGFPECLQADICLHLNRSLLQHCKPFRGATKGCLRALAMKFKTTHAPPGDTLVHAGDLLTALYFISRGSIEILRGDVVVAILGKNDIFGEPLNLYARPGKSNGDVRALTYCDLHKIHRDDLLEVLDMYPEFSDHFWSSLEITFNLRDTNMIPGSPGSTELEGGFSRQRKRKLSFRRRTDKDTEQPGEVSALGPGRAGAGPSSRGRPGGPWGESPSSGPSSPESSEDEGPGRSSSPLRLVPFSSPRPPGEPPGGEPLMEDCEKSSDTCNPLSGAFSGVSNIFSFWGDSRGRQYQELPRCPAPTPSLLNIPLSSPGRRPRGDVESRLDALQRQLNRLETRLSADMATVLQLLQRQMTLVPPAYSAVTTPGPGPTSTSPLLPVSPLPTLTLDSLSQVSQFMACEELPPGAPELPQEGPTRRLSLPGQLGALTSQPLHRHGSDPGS
row,SMILES,"hERG current change (%, negative = inhibition) at 1uM [%]"
1,COc1ccc(-c2[nH]ncc2CN2CCC(N3CCSCC3)CC2)cc1F,3.77
2,Cn1cc([C@@H]2C[C@H]3CN(C4CCCC4)C(=O)[C@]34CCCN24)c(-c2ccccc2)n1,-0.828
3,Cc1ccc(Cn2c(=N)c(C(=O)NCc3ccco3)cc3c(=O)n4ccccc4nc32)cc1,-67.9
4,COc1ccc(OCCN2CCN(C(=O)c3ccc(OC)cc3)CC2)cc1,-90.6
5,CCCn1c(=NC(C)=O)c(C(=O)OCC)cc2c(=O)n3ccccc3nc21,8.09
6,Brc1ccc(Oc2nnnn2-c2ccccc2)cc1,11
7,COc1cccc(CC2(CO)CCCN(Cc3ccc(-c4ccco4)cc3)C2)c1 (stereo not shown),9.67
8,Cc1ccccc1N1CCN(C2CCCN(C(=O)c3ccc(Cl)s3)C2)CC1 (stereo not shown),1.61
9,Cn1c(CN2CCN(C(=O)c3ccc(F)cc3)CC2)nc2cc([N+](=O)[O-])ccc21,-59.1
10,CN(C)c1cc(NC(=O)CNC(C)(C)CC(C)(C)C)c2ccccc2n1.O=C(O)C(=O)O,-7.36
11,Cl.O=C(c1ccco1)N1CCN(CCOc2ccc(F)cc2)CC1,-0.809
12,Cc1cc(C)n(Cc2ccccc2)c(=O)c1S(=O)(=O)c1ccccc1,3.34
13,Cn1cc(S(=O)(=O)N2CCC(C(N)=O)CC2)c(=O)n(C)c1=O,11
14,CC1CC(c2ccccc2)n2nc(NC(=O)CCc3ccccc3)nc2N1 (stereo not shown),-1.41
15,CC(/C=N/n1c(-c2ccco2)n[nH]c1=S)=C\c1ccco1,13.9
16,Cc1ccc(C(=O)N/C(=C\c2ccco2)C(=O)NCCCn2ccnc2)cc1,-64.1
17,O=C(O)C(=O)O.O=[N+]([O-])c1ccc(OCCN2CCCCCC2)cc1,-74.5
18,CCn1c(=O)c(C(=O)NCCc2ccc(OC)c(OC)c2)c(O)c2ccccc21,8.62
19,Cc1cc(N2CCN(S(=O)(=O)c3ccc(Br)cc3)CC2)n2ncnc2n1,-84.8
20,CC(=O)c1cc(CN2CCC(n3nccc3NC(=O)c3ccccc3Cl)CC2)cs1,-40.5
21,CC(=O)c1ccc(NS(=O)(=O)c2ccc3c(c2)N(C)CCO3)cc1,1.5
22,Cc1ccc2c(c1)CC1(CN2C)C(=O)NC(=O)N(C(C)C)C1=O (stereo not shown),19.3
23,O=[N+]([O-])c1cccc2ccc(/C=C/c3ccc(Cl)cc3)nc12,1.88
24,CCCNc1nc(C)cc(-c2cc(C(=O)NCc3ccccc3)on2)n1,12
25,CC1CC(C)CN(CCCNC(=O)C2CCN(c3ncnc4c3sc3cccc(F)c34)CC2)C1 (stereo not shown),-14.9
26,COc1ccccc1CCC(=O)Nc1nc2ccccc2[nH]1,18.7
27,Cl.OC(CN1C2=NCCN2c2ccccc21)c1ccc2c(c1)OCO2 (stereo not shown),-27.7
28,COc1ccc(Nc2nc(N)nc(CN3CCOCC3)n2)cc1,1.93

row,SMILES,"hERG current change (%, negative = inhibition) at 1uM [%]"
1,Cc1onc(-c2c(Cl)cccc2Cl)c1C(=O)Nc1ccc(Cl)cn1,11.3
2,CC1(C)CC(=O)C2=C(C1)NC(=S)C(C#N)C21CCCCC1 (stereo not shown),10.1
3,Cc1cccc(N2CCN(C(=O)c3cc4c(=O)[nH]c5ccccc5c4n3C)CC2)c1C,11.2
4,Cc1cccc2sc(N(CCCN(C)C)C(=O)c3nc4ccccc4s3)nc12.Cl,3.73
5,O=C1NC(Cc2ccccc2)c2nc3ccc(Cl)cc3c(=O)n2-c2ccc(Cl)cc21 (stereo not shown),10.4
6,O=C(NC(=S)Nc1ncc(Br)cc1Br)c1cncc(Br)c1,4.04
7,CN(C(=O)c1ccc(Cl)nc1)C1(c2ccccc2Cl)CCCCC1=O (stereo not shown),5.36
8,CCc1ccccc1NC(=O)CCNS(=O)(=O)c1cc(Br)cnc1N,0.979
9,Cc1ccc(OCCN2CCNCC2)c([N+](=O)[O-])c1.O=C(O)C(=O)O,17.4
10,CCOc1ccc(S(=O)(=O)NCC2CCCO2)c2ccccc12 (stereo not shown),4.4
11,CCCn1c(C)cc(/C=C(\C#N)C(=O)OCC(=O)N(C)c2c(N)n(Cc3ccccc3)c(=O)[nH]c2=O)c1C,11
12,Cc1ccccc1S(=O)(=O)N(CC(O)CN1CCCCC1)c1ccccc1 (stereo not shown),-71.2
13,COc1ccc(NC(=O)COc2ccc(C)cc2)c([N+](=O)[O-])c1,8.91
14,Cn1c(SCC(=O)Nc2ccccc2)nnc1-c1ccc(NC(=O)CCc2ccccc2)cc1,6.68
15,Cc1ccc(OCC(O)Cn2c(=N)n(CCN3CCCCC3)c3ccccc32)cc1.Cl (stereo not shown),-30.1
16,Cc1ccc(CNC(=O)C2CCCC2)cc1,10.4
17,CCN(CCn1cccn1)C(=O)c1cc(COc2ccc(F)c(F)c2)on1,-27.1
18,Cn1c(=O)c2c(ncn2CC(=O)N2CCN(c3ccc([N+](=O)[O-])cc3)CC2)n(C)c1=O,-69.6
19,COc1ccc(C(=O)C2CCCN(Cc3cn(C)nc3-c3ccccc3)C2)cc1F (stereo not shown),-19.1
20,CN1CCN(c2ccc([N+](=O)[O-])cc2NC(=O)c2ccco2)CC1,-22.4
21,COc1ccccc1-c1csc(NC(=O)c2ccc(N3C(=O)CCC3=O)cc2)n1,5.85
22,COc1ccc(NC(=O)CCN2CCN(S(=O)(=O)c3ccc(Cl)cc3)CC2)cc1,2.03
23,Cc1ccc2nc3c(cc(C(=O)NCCN4CCOCC4)c(=N)n3CCCN3CCOCC3)c(=O)n2c1,5.89
24,CCOc1ccc(C(O)Cn2c(=N)n(CCN3CCCCC3)c3ccccc32)cc1.Cl (stereo not shown),-56
25,CCN1CCN(P2(=O)C=C(c3ccccc3)OC(c3ccccc3)=C2)CC1,-86.5
26,O=C(NCCCCc1ccccc1)Nc1cccc(F)c1,4.51
27,CCN(CC)CCNC(=O)c1ccc(NC(=O)c2ccc(Cl)c(S(=O)(=O)N3CCCCCC3)c2)cc1.Cl,1.9
